HCMV inh: inhibitors of human cytomegalovirus; HFF cells, HCMV-luciferase reporter, 72 h; stronger effect = lower value; activity change, negative = inhibition, % at 57.5 µM; 410,000 compounds, 4.5% hits; AID 1259415; in the data active = activity change below about -60%; inconclusive = no clear call, values can overlap the other calls; inactive = above about -39%
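Steps: HFFs plated, 16 h 37C; compounds added; HCMV-luciferase added to MOI 1 PFU/cell; 72 h 37C; OneGlo reagent, 5 min room temperature; luminescence read, normalized to controls.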
FMDV antiviral: antivirals against foot and mouth disease virus; FMDV antiviral cell-based qHTS; Potency, µM (top dose mostly 57.9 µM), inactives show top-dose activity change, negative = inhibition, usual class: inhibitors; 410,000 compounds, 1.2% hits; calls by dose curve; tested in HEK293T cells; also: read-out not given here; potency is read from the fitted curve at half-maximal effect; nearly all actives have a fitted effect of over 45% in size
MARV entry inh: Marburg virus entry inhibition | Marburg virus pseudotyped entry inhibition, cell reporter | Potency, µM (highest dose often 37.8 µM), for the others: at the top dose activity change, negative = inhibition, usual class: inhibitors | 300,000 compounds, 1.8% hits | AID 540276; calls by dose curve; tested in HEK293 cells; also: potency is read from the fitted curve at half-maximal effect
Lassa entry inh: blocks Lassa virus binding to or entry into cells | Lassa virus pseudotype entry inhibition, cell reporter | Potency, µM (doses to about 37.9 µM), inactives show at the top dose activity change, negative = inhibition, hits mostly inhibitors | 300,000 compounds, 1.2% hits; calls by dose curve; tested in HEK293 cells; also: potency is read from the fitted curve at half-maximal effect; nearly all actives have a fitted effect of over 50% in size
HCV inh: blocks hepatitis C virus; 340,000 compounds, 3.4% hits; Huh7.5.1 HCVcc-Cre infection, luciferase reporter, 44 h; Potency, µM (doses to about 41.8 µM), without a hit: top-dose activity change, negative = inhibition, hits mostly inhibitors; AID 651820; active = well fitted inhibition curve with a large enough effect; inconclusive = small, poorly fitted or top-dose-only effect, or another doubt; inactive = no such curve, though single readings can be large or run the other way; also: potency is read from the fitted curve at half-maximal effect
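Cells (1,000/well) were plated 4 h before compound, then infected with HCVcc-Cre virus (~0.5 moi). After 44 h further culture, infection was read as luciferase luminescence following a 15 min substrate incubation at room temperature.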
* hit, by the source's call; ? = inconclusive; . = no result shown; [ ] = remark or other dose. The list is not random: actives were taken first. Their share in the collection is about 7.9%. % is scaled to controls: 0 for no effect and ±100 for the full control effect.

SMILES | HCMV inh | FMDV antiviral | MARV entry inh | Lassa entry inh | HCV inh
C=CCOc1ccc2c(c1)C(=NO)c1cc(OCC=C)ccc1-2 | -19 | -20% | 0% | . | ?
O/N=C/c1cn(-c2ccccc2)nc1-c1ccc2c(c1)OCCO2 | -11 | 20% | -24% | -1% | -15%
Cc1ccc(OCCSc2ncccn2)c(C)c1 | -37 | 7% | ? | 10µM* | -11%
O=C1CC(c2ccc3c(c2)OCCO3)Oc2ccccc21 (stereo not drawn) | 12 | 52% | . | . | -16%
COc1ccc(CNCC(O)(c2ccc(Cl)cc2)c2ccc(Cl)cc2)cc1OC | 18 | ? | ? | ? | 13µM*
Cc1ccc(OCCCCn2c(-c3ccc(Cl)cc3)nc3ccccc3c2=O)cc1 | 34 | -17% | 0%[46.1 µM] | 20%[46.1 µM] | .
CCOc1ccc(-c2nc(N)ncc2Oc2ccccc2Br)c(O)c1 | -36 | ? | ? | -25% | ?
O=C(Nc1ccc(OCC(F)(F)C(F)F)c(C(F)(F)F)c1)c1ccc(Cl)cc1 | -95* | ? | 16µM* | ? | 7.9µM*
CCOC(=O)c1c(C)[nH]c(CCC(=O)NCc2cc(OC)c(OC)c(OC)c2)c1C | 63 | -15% | . | 5%[46.1 µM] | .
O=C(CCCO)N/N=C/c1ccccc1[N+](=O)[O-] | ? | 38% | ? | 22% | 16%
COC(=O)[C@@H]1CC[C@H](C)[C@@H](c2ccc(C)cc2)N1C(=O)c1ccc(/C=N\OC[C@@H](O)[C@H]2O[C@H]3OC(C)(C)O[C@H]3[C@@H]2O)cc1 | . | . | 28%[14.2 µM] | . | .
CCOC(=O)C(NCc1ccccc1NC(=O)OC(C)(C)C)c1nnnn1Cc1ccccc1 (stereo not drawn) | 24 | . | . | . | .
COc1cc(OC)cc(C(=O)NC(C(=O)NCCN(C)C)C23CC4CC(CC(C4)C2)C3)c1 (stereo not drawn) | 18 | 0% | ? | -14% | 10µM*
O=C(O)COc1ccccc1/C=N/NC(=O)c1cc(-c2ccc(F)cc2)nc2ccccc12 | 20 | 3% | -24%[46.1 µM] | -19% | -31%
CC(=O)c1ccc(NC(=O)C(C)Oc2ccc(N(C)S(=O)(=O)c3ccc(C)cc3)cc2)cc1 (stereo not drawn) | -11 | -16% | . | . | 13µM*
Cc1ccc(OCc2cc(=O)n3cc(C)sc3n2)c(NC(=O)c2ccco2)c1 | -10 | -19% | . | -1%[46.1 µM] | .
Cc1ccc(-c2n[nH]c3c2C(c2ccccc2Cl)N(c2ccc(C(=O)O)cc2)C3=O)cc1 (stereo not drawn) | -24 | ? | -22%[46.1 µM] | -28%[46.1 µM] | .
CCN1CCN(C(c2ccc(SC)cc2)c2c(O)cc(C)n(Cc3ccco3)c2=O)CC1 (stereo not drawn) | 5 | -16% | . | -2%[46.1 µM] | .
O=C(Nc1ccc(S(=O)(=O)N2CCOCC2)cc1)C1CCN(S(=O)(=O)c2ccc(F)cc2)CC1 | -66* | 0% | -7% | -17% | ?
O=C(N/N=C/c1cn(-c2cccs2)nc1-c1ccccc1)c1ccccc1O | -14 | 20µM* | 16µM* | 13µM* | ?
COc1ccc(-c2cc(CNc3nc(NC(C)C)nc4cc(-c5ccccc5)sc34)on2)cc1 | -99* | -1% | . | . | .
O=C(CNC(=O)c1cccc(F)c1)N/N=C/c1cc(Br)ccc1OC(=O)/C=C/c1ccco1 | -101* | -16% | 18µM* | ? | 7.9µM*
COc1ccccc1CNCc1cc(OC)c(OC)cc1OC | -2 | -1% | -5% | 0% | -10%
C=CCOn1c(C)c(C(C)=O)c2c3nonc3ccc21 | -81* | -29% | 8% | -4% | ?
CCOc1ccc(-c2cc(C(=O)NCc3ccc(OC)cc3)c3c(-c4ccc(F)cc4)[nH]nc3n2)cc1 | 4 | 5% | . | ? | .
SMILES | HCMV inh | FMDV antiviral | MARV entry inh | Lassa entry inh | HCV inh
COc1cc(/C=C/C(=O)c2ccc3c(c2)OCO3)cc(Cl)c1O | -62* | 30% | ? | -12%[46.1 µM] | -19%
Cc1oc2ncnc(N3CCOCC3)c2c1C(=O)Nc1ccc(Br)cc1F | 7 | -9% | -12%[46.1 µM] | 7%[46.1 µM] | .
Nc1nc(N)c(Cc2ccc(Cl)cc2Cl)c(N)n1 | -73* | ? | -26% | 0% | ?
CCC1C/C(=C\c2cc(OC)c(OC)cc2OC)C(=O)/C(=C/c2cc(OC)c(OC)cc2OC)C1 (stereo not drawn) | . | ? | . | . | 7.1µM*
CCN(CC)S(=O)(=O)c1cccc(C(=O)N[C@@H](C)c2nc3ccccc3[nH]2)c1 | 16 | . | . | . | .
COc1ccccc1C(=O)N(CCC1CCCN1C)c1nc2ccccc2s1 (stereo not drawn) | -77* | ? | ? | ? | 9%
COC(=O)[C@@H]1[C@@H](C)N(Cc2ccccc2)C(=O)N[C@H]1c1cccc(C(F)(F)F)c1 | -20 | 0% | -19%[14.2 µM] | . | 2.8µM*
Cc1ccc(NC(=O)COc2ccccc2C#N)cc1S(=O)(=O)N1CCCCCC1 | -40 | ? | . | . | 10µM*
O=C(CCS(=O)(=O)c1cc2c3c(c1)CCN3C(=O)CC2)Nc1cccc(Br)c1 | -15 | 4% | . | 19%[46.1 µM] | .
O=C(NCc1ccccc1)C(=O)Nc1cccc(C(=O)O)c1 | 42 | 11µM* | . | . | 13%
C#CC1(O)CCC2C3CCC4=CC(=O)CCC4=C3C=CC21C (stereo not drawn) | 7 | -10% | 0% | -9%[46.1 µM] | 12%
